Records with an inconclusive call do not appear. Activity calls are given as the source filed them. Calls follow the shape of the dose curve; as a rule, active = well fitted inhibition curve with a large enough effect; inconclusive = small, poorly fitted or top-dose-only effect; inactive = no such curve, though single readings can be large or run the other way.
Target: Retinaldehyde dehydrogenase 3 (Homo sapiens) (UniProt P47895)
Assay: qHTS for Inhibitors of the Aldehyde Dehydrogenase Family (ALDH1A3) Primary screen (AID 2061315);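 as to activity change, negative = inhibition: plate controls were DMSO vehicle for no effect and reference inhibitor for full effect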
Details: ALDH inhibition qHTS; series mostly up to 56 µM; activity change, negative = inhibition: at the top concentration
Potency is read from the fitted curve at half-maximal effect.

SMILES | activity change, negative = inhibition | Potency
CC1(C)CC2CC(C)(CN2S(=O)(=O)c2ccc(C(=O)Nc3cccc(S(=O)(=O)N4CCOCC4)c3)cc2)C1 (stereo not given) | -8.55% (inactive) | 
COc1cccc(CNc2ccc(S(=O)(=O)Nc3ccc(C4CCNCC4)cc3)cc2)c1O | -10.4% (inactive) | 
O=C(O)CSc1cc(NS(=O)(=O)c2ccc(Br)cc2)c2ccccc2c1O |  | 631 nM (active)
CC(C)(C)OC(=O)N1CCN(c2ccc(NCc3ccc4c(-c5ccc(F)cc5)cc(=O)oc4c3)cc2)CC1 | -27.1% (inactive) | 
CC(=O)Nc1ccc(OC2=NS(=O)(=O)c3ccccc32)cc1 | -16.4% (inactive) | 
O=C(O)c1ccccc1OC1=NS(=O)(=O)c2ccccc21 | -8.21% (inactive) | 
C[C@H](N)C(=O)Nc1cccc(-c2nn3c(=O)cc(N4CCNCC4)nc3s2)c1 | -5.15% (inactive) | 
COc1ccc(C2Nc3ccccc3C(=O)N2Cc2ccccc2)cc1COc1ccc(Cl)cc1 (stereo not given) | 1.6% (inactive) | 
NC1CCN(c2nc(-c3ccc(Br)cc3)cs2)CC1 | 1.16% (inactive) | 
COc1ccc(CCCN2CCC(COC(c3ccccc3)c3ccccc3)CC2)cc1 | 0.253% (inactive) | 
O=C(Nc1ccc(Cl)c(Cl)c1)Nc1ccc(-c2ccncc2)s1 | 24.5% (inactive) | 
COc1ccc(C2Nc3ccccc3C(=O)N2Cc2ccccc2)cc1COc1cccc(C(F)(F)F)c1 (stereo not given) | -16.8% (inactive) | 
S=C(Nc1cc(Cl)ccn1)N1CCN(c2cccc(Cl)c2Cl)CC1 | 0.322% (inactive) | 
O=C(/C=C/c1ccc2c(c1)OCO2)Nc1cccc([S+](=O)([O-])Nc2ccccc2F)c1 |  | inactive
O=C(Nc1ccc2ccccc2c1)Nc1nnc(Br)s1 | 21.7% (inactive) | 
CN(C)c1ccc(/C=C/C(=O)Nc2cccc([S+](=O)([O-])Nc3ccccc3F)c2)cc1 | -5.18% (inactive) | 
Cc1c(Cl)cccc1NS(=O)(=O)c1cc2c(cc1Cl)CCC(=O)N2 | -0.591% (inactive) | 
Nc1ccc2c(c1)S(=O)(=O)NC2=O | -8.17% (inactive) | 

SMILES | activity change, negative = inhibition | Potency
COc1ccc(C(=O)N(Cc2ccccc2)Cc2ccc(OC)c(COc3ccc(NC(C)=O)cc3)c2)c(O)c1 | -4.19% (inactive) | 
N[C@@H](CO)C(=O)Nc1ccc(Cl)cc1C(=O)c1ccc[nH]1 | 11.9% (inactive) | 
Cc1cc(N[S+](=O)([O-])c2ccc(NC(=O)Cc3ccc4nccnc4c3)cc2)no1 | -1.38% (inactive) | 
Cc1cnc(-c2ccccc2C(F)F)nc1NCc1ccc(-n2ccnn2)cc1 | -2.47% (inactive) | 
Cc1ccc(OCCn2c(CCNC(=O)c3cccs3)nc3ccccc32)cc1 | 3.12% (inactive) | 
N#Cc1nc(Nc2cccc(F)c2)nc(NC2CCCC2)n1 | 9.52% (inactive) | 
c1ccc(CN(Cc2ccccc2)Cc2nnc(-c3cc4ccccc4[nH]3)s2)cc1 | -8.87% (inactive) | 
Cc1ccc(OCCn2c(CCNC(=O)c3cccnc3)nc3ccccc32)cc1 | -7.59% (inactive) | 
O=C([C@H](Cc1ccc(O[S+](=O)([O-])c2cccc3cccnc23)cc1)N[S+](=O)([O-])c1ccccn1)N1CCN(c2ccccc2)CC1 | 10.6% (inactive) | 
CCCc1nnc(-c2cnn(C)c2N)n1CCCn1ccnc1 | 2.41% (inactive) | 
Cc1nnc(-c2cnn(C)c2N)n1CCc1ccccc1 | -1.2% (inactive) | 
O=C(CCCc1ccc2cccnc2n1)NCc1cc(-c2ccc(F)c(C(F)(F)F)c2)no1 | 0.828% (inactive) | 
O=C(Nc1cccc([S+](=O)([O-])Nc2ccccc2F)c1)c1ccccc1 | -9.66% (inactive) | 
CC(C)c1ccccc1-c1nc(NCC2CCN(c3cccnc3)CC2)c2ccccc2n1 | 3.45% (inactive) | 
FC(F)(F)c1ccc(-c2nc(-c3nnc4n3CCCCC4)c(C(F)(F)F)o2)cc1 | 6.54% (inactive) | 
N=c1c2c(ncn1-c1ccccc1)Oc1ccc3ccccc3c1C2c1ccc2c(c1)OCCO2 (stereo not given) | -13% (inactive) | 
COc1ccc(C2Nc3ccccc3C(=O)N2Cc2ccc(C(C)(C)C)cc2)cc1COc1ccc(NC(C)=O)cc1 (stereo not given) | -0.468% (inactive) | 
O=C1NS(=O)(=O)c2cc(Br)ccc21 | -10.8% (inactive) | 

Target: Aldehyde dehydrogenase 1A1 (Homo sapiens) (UniProt P00352)
Assay: qHTS for Inhibitors of the Aldehyde Dehydrogenase Family (ALDH1A1) Confirmatory screens (AID 2061316); also: nearly all actives have a fitted effect of over 65% in size; as to activity change, negative = inhibition: % is scaled to controls: 0 for no effect and ±100 for the full control effect
Details: ALDH inhibition qHTS; series mostly up to 47.3 µM; activity change, negative = inhibition: at the top concentration

SMILES | activity change, negative = inhibition | Potency | outcome
CC1(C)CC2CC(C)(CN2S(=O)(=O)c2ccc(C(=O)Nc3cccc(S(=O)(=O)N4CCOCC4)c3)cc2)C1 (stereo not given) | -25.2% (inactive) |  | 
O=C(O)CSc1cc(NS(=O)(=O)c2ccc(Br)cc2)c2ccccc2c1O |  | 0.565 µM (active) | 
CC(=O)Nc1ccc(OC2=NS(=O)(=O)c3ccccc32)cc1 |  |  | inactive
CC1CC(O)CC(C)(C)C1(O)CCO (stereo not given) | -18.4% [at 86.7 µM] (inactive) |  | 
O=C(O)c1ccccc1OC1=NS(=O)(=O)c2ccccc21 |  |  | inactive
COc1cc([C@@H](O[C@@H]2O[C@H](CO)[C@@H](O)[C@H](O)[C@H]2O)[C@@H]2CO[C@H](c3ccc(O)c(OC)c3)[C@H]2CO)ccc1O | -20.9% [at 25.5 µM] (inactive) |  | 
NC1CCN(c2nc(-c3ccc(Br)cc3)cs2)CC1 | -16.2% (inactive) |  | 
O=C(O)c1cccc(S(=O)(=O)Nc2nccs2)c1 | -7.47% (inactive) |  | 
COc1ccc(CCCN2CCC(COC(c3ccccc3)c3ccccc3)CC2)cc1 |  |  | inactive
O=C(Nc1ccc(Cl)c(Cl)c1)Nc1ccc(-c2ccncc2)s1 |  | 8.96 µM (active) | 
COc1ccc(C2Nc3ccccc3C(=O)N2Cc2ccccc2)cc1COc1cccc(C(F)(F)F)c1 (stereo not given) |  |  | inactive
S=C(Nc1cc(Cl)ccn1)N1CCN(c2cccc(Cl)c2Cl)CC1 |  | 3.18 µM (active) | 
O=C(/C=C/c1ccc2c(c1)OCO2)Nc1cccc([S+](=O)([O-])Nc2ccccc2F)c1 | 0.281% (inactive) |  | 
Cc1c(Cl)cccc1NS(=O)(=O)c1cc2c(cc1Cl)CCC(=O)N2 |  |  | inactive
Nc1ccc2c(c1)S(=O)(=O)NC2=O | -23.9% (inactive) |  | 
Cc1ccc(OCCn2c(CCNC(=O)c3cccs3)nc3ccccc32)cc1 |  | 12.7 µM (active) | 
COc1cc(/C=C/C(=O)OC[C@H]2O[C@H](O[C@]3(CO)O[C@H](CO)[C@@H](O)[C@@H]3O)[C@H](O)[C@@H](O)[C@@H]2O)cc(OC)c1O | -13.9% [at 25.5 µM] (inactive) |  | 
Cc1ccc(OCCn2c(CCNC(=O)c3cccnc3)nc3ccccc32)cc1 | -18.3% (inactive) |  | 
CCCc1nnc(-c2cnn(C)c2N)n1CCCn1ccnc1 | 0.101% (inactive) |  | 
Cc1nnc(-c2cnn(C)c2N)n1CCc1ccccc1 | -8.15% (inactive) |  | 
O=C(CCCc1ccc2cccnc2n1)NCc1cc(-c2ccc(F)c(C(F)(F)F)c2)no1 | -0.95% (inactive) |  | 
O=C(Nc1cccc([S+](=O)([O-])Nc2ccccc2F)c1)c1ccccc1 | -19.8% (inactive) |  | 
N=c1c2c(ncn1-c1ccccc1)Oc1ccc3ccccc3c1C2c1ccc2c(c1)OCCO2 (stereo not given) |  |  | inactive
O=C1NS(=O)(=O)c2cc(Br)ccc21 | -9.76% (inactive) |  | 
